From PubChem BioAssay
FGF22 binding = shifts melting point of recombinant human FGF22 | recombinant FGF22 thermal shift, SYPRO orange fluorescence; percent of sucrose octasulfate shift, DMSO zero | activity (Tm shift, normalised), % at 9.99 µM | hit rate 1.5% among 340,000 | Q9HCT0;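 active = mean Tm shift, scaled 0 neutral to 100 positive control, at about 1.3% or above, every replicate too, limit read from the data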
Target sequence (Q9HCT0 whole entry, looked up): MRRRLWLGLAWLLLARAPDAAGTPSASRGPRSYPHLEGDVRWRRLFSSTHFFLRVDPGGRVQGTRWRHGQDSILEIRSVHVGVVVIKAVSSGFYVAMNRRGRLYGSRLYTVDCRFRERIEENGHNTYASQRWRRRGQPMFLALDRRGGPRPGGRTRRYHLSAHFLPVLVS
CFTR F508del cor = correctors of CFTR F508del function in bronchial epithelial cells | CFBE cells, YFP halide quenching; stimulated with forskolin plus potentiator P3; % fluorescence drop versus neutral controls | activity (quench increase), % at 7.58 µM | hit rate 0.36% among 350,000;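 active = mean added fluorescence quench of at least 8% versus neutral control, with both replicates also reaching 8%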;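 also: cells transiently co-express mutant CFTR-F508del with the halide-sensitive YFP; corrector assay measuring rescue of mutant channel to the surface after 24 h compound exposure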
Vif imaging = blocks HIV Vif function. inhibition, % at 7.49 µM. hit rate 0.35% among 340,000. HEK293T cells, Vif self-association by quenched fluorescence, imaging, 24 h; in the data active = inhibition above about 50%, passing the limit was not always enough
* hit, by the source's call; u = inconclusive; x = no result given. Hits are enriched below; roughly 1.7% of the tested compounds scored in any of these assays.

SMILES	FGF22 binding	CFTR F508del cor	Vif imaging
CN(CC(=O)Nc1cccc(S(=O)(=O)N2CCCC2)c1)CC(=O)Nc1ccc(Cl)c(C(F)(F)F)c1	0.1	4.3	-17.4
O=C(C[C@@H]1CC[C@H](NC(=O)NC2CCCCC2)[C@H](CO)O1)NCc1ccccc1	0.0	1.6	x
C[C@@H]1CN([C@@H](C)CO)C(=O)c2cc(NC(=O)CCC(F)(F)F)ccc2O[C@@H](C)CCCCO[C@H]1CN(C)S(=O)(=O)c1ccccc1	-0.4	2.8	x
COc1ccc(/C=N/Nc2cc(C)nc3ccc(OC)cc23)c(OC)c1	-0.3	-14.4	92.3*
COCC(=O)N(C)C[C@@H]1Oc2ncc(-c3ccccc3F)cc2C(=O)N([C@@H](C)CO)C[C@@H]1C	0.1	2.0	x
Cc1noc(C)c1S(=O)(=O)N(C)C[C@@H]1Oc2c(NC(=O)c3ccc(-c4nccs4)cc3)cccc2C(=O)N([C@@H](C)CO)C[C@@H]1C	-0.2	0.4	x
COc1ccc2c3c([nH]c2c1)[C@H](CO)N(Cc1ccccc1OC)CC31CN(S(C)(=O)=O)C1	x	1.6	x
CC(C)(CO)NCc1ccc(Br)cc1	42.9*	1.3	3.1
O=C(NCCN1CCCC1)c1ccccc1Cl	42.8	-2.9	3.9
Cc1cc(C(=O)c2ccccc2)cc(C)c1O	0.4	10.7*	11.2
Cc1ccc(C(C(=O)NCc2ccc(F)cc2)N(Cc2ccco2)C(=O)c2snc(C(N)=O)c2N)o1 (stereo not drawn)	0.4	4.3	57.8*
C[C@@H]1CCCCO[C@@H](CN(C)C(=O)Cc2ccccc2)[C@@H](C)CN([C@H](C)CO)C(=O)c2cc(NS(=O)(=O)c3cccs3)ccc2O1	-0.1	-1.7	x
CCC1=Nc2cc(C(=O)NCc3cccnc3)ccc2Sc2ccc(C)cc21	0.0	12.2*	u
Oc1nc(Nc2cccc(Cl)c2)sc1/C=C1\C=Nc2ccccc21	0.6	1.0	-4.2
C[C@@H]1CN([C@H](C)CO)C(=O)c2cccc(NS(=O)(=O)c3ccccc3)c2O[C@@H]1CN(C)Cc1ccc(C(F)(F)F)cc1	-0.1	-2.1	x
Cc1ccc(-c2csc3ncn(CC#N)c(=O)c23)cc1	x	x	15.2
C[C@H]1CN([C@@H](C)CO)C(=O)c2cc(NC(=O)C3CC3)ccc2O[C@H]1CN(C)Cc1ccc(C(F)(F)F)cc1	-0.6	-3.9	x
Cc1cccc(-c2ccc([C@@H]3[C@@H](CO)N4C(=O)CN(C(=O)NC5CCCCC5)C[C@H]34)cc2)c1	x	-1.9	x
COc1ccc(C#Cc2cnc3c(c2)C(=O)N([C@@H](C)CO)C[C@@H](C)[C@H](CN(C)C(=O)c2ccccc2F)O3)cc1	-0.8	3.5	x
O=S(=O)(Nc1ccccc1O)c1cccc2cccnc12	0.0	1.4	-1.8
Cc1cc(NCCN2CCOCC2)c2ccc3ccccc3c2n1	43.1*	4.7	1.4
N#C/C(=C\c1ccc2c(c1)OCO2)C(=O)NCc1ccco1	0.3	0.1	-8.2
O=C(Cc1cccc2ccccc12)Nc1ccc2c(c1)C(=O)NC2=O	44.3*	4.3	-8.5
O=C(Cc1c[nH]c2ccccc12)N/N=C/c1ccc(F)cc1	x	x	1.0
CCN1C(=O)/C(=C/c2ccc(N3CCCC3)cc2)NC1=S	x	x	61.3*
SMILES	FGF22 binding	CFTR F508del cor	Vif imaging
CCOC(=O)CNC(=O)C1Cc2ccccc2CN1S(=O)(=O)c1cccs1 (stereo not drawn)	43.4*	-1.0	-12.0
C[C@H](CO)N1C[C@H](C)[C@@H](CN(C)C)Oc2cc(C#Cc3ccccc3F)ccc2S1(=O)=O	-0.5	-2.3	x
O=C1c2ccccc2C(=O)N1Cc1cnc(N2CCN(c3ccccc3)CC2)s1	0.1	11.0*	4.0
Cc1nn(S(=O)(=O)c2ccc(Cl)cc2)c(C)c1Sc1ccc([N+](=O)[O-])cc1	-0.3	14.9*	-13.6
Cc1ccc2c(c1)C1CN(C)CCC1N2C(=O)c1ccccc1NS(=O)(=O)c1ccc(F)cc1 (stereo not drawn)	0.0	x	0.8
Cc1nc2ccc(N=NC3=C(O)CC(C)(C)CC3=O)cc2s1	x	x	0.0
CCOC(=O)c1ccc(-c2c(-c3ccc(OC)cc3)oc(=O)c3cc(OC)c(OC)cc23)cc1F	0.1	1.5	x
CN(C)c1ccc(/C=N/NC(=O)CCc2c[nH]c3ccccc23)cc1	43.9*	1.0	6.5
COC(=O)Cc1csc(NC(=O)CSc2nnc3ccccn23)n1	44.1*	2.8	-3.5
Cc1ccc(-n2ncc(C(=O)NCC3CCN(C4CCCC4)C3)c2C2CCN(C(=O)OC(C)(C)C)CC2)cc1 (stereo not drawn)	-0.1	-2.2	-0.4
Clc1ccc(-c2cc(C3CCNCC3)[nH]n2)cc1	43.0*	3.1	12.7
CN(C)CCCNC(=O)C[C@H]1C=C[C@@H](NC(=O)Cc2cccnc2)[C@@H](CO)O1	0.6	0.8	x
CCOC(=O)c1ccc(NC(=O)CC2SC3=NCCN3C2=O)cc1 (stereo not drawn)	0.3	-1.1	27.2
Cc1ccc(Nc2nc(-c3sc(N)nc3C)cs2)cc1	0.1	0.9	18.2
CC(=O)Nc1nc2c(s1)CCc1ccccc1-2	-0.1	0.9	-7.8
Cc1noc(C)c1S(=O)(=O)N(C)C[C@H]1Oc2ccc(NC(=O)C3CCCCC3)cc2CC(=O)N([C@H](C)CO)C[C@@H]1C	-0.1	0.7	x
C[C@@H]1CN([C@@H](C)CO)C(=O)c2cccc(NS(=O)(=O)c3ccc(F)cc3)c2O[C@H]1CN(C)C	-0.2	-1.1	x
CN[C@H]1CCc2cc(OC)c(OC)c(OC)c2-c2ccc(N(C)CC(OC)OC)c(=O)cc21	-0.1	10.8*	20.2
C[C@@H]1CN([C@H](C)CO)C(=O)c2cccc(NS(=O)(=O)c3ccccc3)c2O[C@H]1CN(C)Cc1ccc(Oc2ccccc2)cc1	-0.8	-3.9	x
CC(C)C#Cc1cnc2c(c1)C(=O)N([C@H](C)CO)C[C@@H](C)[C@@H](CN(C)C(=O)c1cnccn1)O2	0.8	-1.4	x
Cc1ccccc1OCCN1C(=O)c2ccccc2C1=O	0.3	-2.8	-1.0
Cc1ccc2[nH]c(C(=O)N/N=C/c3ccccc3O)c(C)c2c1	0.0	8.4*	-28.9
COc1ccccc1/C=N/NC(=O)c1cccc(OC(F)(F)C(F)F)c1	0.0	x	5.5
C[C@@H]1CN([C@@H](C)CO)C(=O)c2cccc(NC(=O)C3CCOCC3)c2O[C@H]1CN(C)S(=O)(=O)c1cccs1	-0.4	-0.1	x
Nc1cc(=O)[nH]n1C1CCCC1	0.2	-1.1	16.7
C[C@H]1CN([C@@H](C)CO)C(=O)c2cccc(N(C)C)c2O[C@H]1CN(C)C(=O)Nc1ccc2c(c1)OCO2	-0.4	0.5	x
COCC#Cc1cnc2c(c1)C(=O)N([C@@H](C)CO)C[C@H](C)[C@H](CN(C)C(=O)NC1CCCC1)O2	-0.7	1.1	x
O=C(CCc1ccccc1)NCC(c1ccco1)N1CCc2ccccc21 (stereo not drawn)	-1.0	14.3*	0.9
C[C@H]1CN([C@@H](C)CO)C(=O)Cc2cc(NS(=O)(=O)c3ccccc3)ccc2O[C@@H]1CN(C)C(=O)NC1CCCCC1	0.0	0.3	x
